PostGolgi yeast: growth inhibition of a yeast mutant, post-Golgi transport screen; inhibition, % at 10 µM; hit rate 0.9% among 98,000; post-Golgi transport phenotypic cell assay; AID 739;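 further: yeast cells grown in 1536-well plates; yeast grown about 18 h at 30C before absorbance read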
D1 mod: D1 dopamine receptor (human) allosteric modulation | hit rate 5.9% among 58,000 | HEK293 D1, CRE-luciferase, dopamine EC30 potentiation; actives deviate in either direction | AID 641 | B-score at 10 µM | P21728;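 active means luminescence count or its row- and column-corrected plate score outside the 99.7% band of the plate's sample wells, on either side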
Target sequence (P21728 whole entry, looked up): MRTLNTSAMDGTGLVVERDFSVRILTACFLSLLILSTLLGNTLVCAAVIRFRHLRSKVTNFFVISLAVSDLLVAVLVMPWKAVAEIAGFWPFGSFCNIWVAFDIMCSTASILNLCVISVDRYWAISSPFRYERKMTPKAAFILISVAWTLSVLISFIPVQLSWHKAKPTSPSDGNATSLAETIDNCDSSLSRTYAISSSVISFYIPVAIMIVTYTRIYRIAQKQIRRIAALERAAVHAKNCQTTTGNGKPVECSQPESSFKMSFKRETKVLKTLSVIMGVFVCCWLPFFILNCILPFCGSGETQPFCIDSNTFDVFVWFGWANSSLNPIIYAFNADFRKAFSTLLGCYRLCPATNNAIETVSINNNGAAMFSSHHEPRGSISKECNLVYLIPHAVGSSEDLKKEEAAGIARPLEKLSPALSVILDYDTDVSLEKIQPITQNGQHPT
PLAP act: activators of human placental alkaline phosphatase | hit rate 1.2% among 96,000 | P05187 | purified PLAP enzyme, luminescent substrate read-out; active compounds read high | activation fold at 20 µM; in the data active means activation fold above about 2
hDAT+cocaine: changed human dopamine transporter uptake under cocaine IC80. Q01959. hit rate 1.3% among 110,000. LLC-PK1 hDAT cells, [14C]-dopamine uptake with cocaine IC80; actives deviate in either direction. AID 449768. B-score at 10 µM;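 active means Z score or B-score, a plate-position-corrected score, falls beyond the plate's 99.7% confidence bounds, in either direction; inactive means both scores lie inside the 99.7% bounds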;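 further: scored against the spread of the other compound wells on the same plate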
Cav32 inh: blocks human Cav3.2 T-type calcium channel. O95180. Cav3.2-expressing cells, Fluo-4 calcium fluorescence FDSS; active compounds read low. B-score at 10 µM. hit rate 4% among 100,000. AID 449739;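 active means single-dose well whose peak fluorescence ratio is a statistical outlier from its plate by either plate-standardised score or position-corrected B-score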
PostGolgi ctrl: growth of the yeast control strain, post-Golgi counter-screen; hit rate 5% among 98,000; inhibition, % at 10 µM; AID 738; efflux-deficient yeast background strain, growth absorbance A615, 16 h
* marks the source's active call; other numbers are inactive results; nt = not tested or not shown. Shown are actives, neighbours in structure and some others; about 12% of the full set was active somewhere. Unless noted, no stated cut-off is given here; in the data, active means inhibition above about 30%; inactive means the rest.

SMILES	PostGolgi yeast	D1 mod	PLAP act	hDAT+cocaine	Cav32 inh	PostGolgi ctrl
C/C(=N\NC(=O)CN1CCOCC1)C(C)(C)C	-2.8	nt	1	-0.854	0.68	7.7
Cc1ccc(-n2nnnc2SCC(=O)N2CC(=O)Nc3ccccc32)cc1	3.7	nt	0.9	1.81	-0.00338	10.5
O=C(Nc1nccs1)c1cccc(NC(=O)c2ccco2)c1	nt	nt	nt	1.27	-0.399	nt
COc1ccc(-n2cnnc2SCc2csc(-c3ccccc3)n2)cc1	-2.4	0.299	0.9	1.29	-0.672	2.8
CCCC(=O)Nc1nc2ccc(NC(=O)c3ccc(Br)o3)cc2s1	-4.4	-0.0665	0.8	-0.236	nt	40.8*
CC(C)SC1=NC(C)(C)C=C(/C=C/c2ccc(Cl)cc2Cl)N1	3.4	nt	1.5	0.881	0.465	26.9
Cc1ccc(CSCC(=O)N/N=C/c2sccc2C)cc1	-9.4	nt	0.5	3.18*	-4.9*	5.0
O=C(Nc1ccccc1Sc1ccccc1)C1CCCO1 (stereo not drawn)	-3.0	3.61	1.1	-0.129	0.0335	38.2*
N#Cc1cc2c(nc1SCc1nc3ccccc3[nH]1)CCC2	-1.3	-1.66	2.1*	-1.04	-0.774	11.9
Cc1nn(Cc2ccc(F)cc2)c(C)c1NC(=O)c1cnn2c1NC(c1ccccc1)CC2C(F)(F)F (stereo not drawn)	18.2	nt	1.5	0.0923	-0.838	2.2
C=CCOC(=O)Nc1c(C(=O)OC)[nH]c2ccc(Cl)cc12	-3.5	-1.06	0.9	-0.0494	nt	6.8
CC(C)=CCCC1(C)C=Cc2c(c(C)cc3c2[nH]c2cc(O)ccc23)O1 (stereo not drawn)	nt	nt	nt	-0.0311	-0.204	nt
O=C(NCc1ccc2c(c1)OCO2)C1CCCN1C(=O)Nc1ccccc1 (stereo not drawn)	33.2*	0.82	1	-0.0915	-0.00573	-1.3
O=C(Nc1ccccc1Sc1ccccc1)c1ccccc1	-1.1	nt	0.6	0.502	-2.39	28.8
Cn1cnnc1SCC(=O)Nc1sc2c(c1C(N)=O)CCC2	0.2	-0.371	0.9	-0.472	0.224	9.7
COc1ccc(C(=O)NCC(=O)OCC(=O)c2ccc3c(c2)OCCO3)cc1	-4.1	nt	1	0.129	0.141	11.8
CCCn1c(CNc2ccc(Br)cc2)nc2ccccc21	-4.0	0.176	nt	-0.0165	-5.28*	70.8*
CCC1=C(OC(=O)N(CC)CC)N2C(=O)OC(=NCc3ccccc3)[C@]2(C)[C@H]2C1=CC[C@H]1C(=O)N(c3ccccc3)C(=O)[C@H]12	nt	nt	nt	1.85*	-0.537	nt
CCN1C=CC2=C(C#N)C(N)C(C#N)(C#N)C(c3ccccc3C(F)(F)F)C2C1 (stereo not drawn)	nt	nt	nt	0.914	-2.93	nt
CC12CCC(C(=O)Nc3cccc4ccccc34)(C1Br)C2(C)C (stereo not drawn)	-3.4	nt	0.9	nt	-1.31	40.0*
Fc1ccc(Sc2nc(-c3ccccc3)nnc2C(F)(F)F)cc1	16.1	nt	0.6	-0.39	nt	72.1*
Cn1cccc1/C=N/n1cnnc1	10.5	nt	0.9	2.76*	0.803	3.3
Cc1c(NC(=O)c2cc(=O)[nH]c3ccccc23)c(=O)n(-c2ccccc2)n1C	-5.2	nt	1.2	0.316	nt	6.8
CCSc1nnc2n(-c3ccc(OC)cc3)c(=O)c3c4c(sc3n12)CCCC4	-6.8	nt	1.6	-7.99*	-4.16	9.4
O=C(NC1CCCCC1)C(c1ccccc1F)N(Cc1ccco1)C(=O)Cn1nnc2ccccc21 (stereo not drawn)	-23.5	-0.00646	0.9	nt	nt	13.8
SMILES	PostGolgi yeast	D1 mod	PLAP act	hDAT+cocaine	Cav32 inh	PostGolgi ctrl
CC(NS(=O)(=O)c1ccccc1)C(c1cccs1)N1CCN(c2ccccc2)CC1 (stereo not drawn)	-4.9	-0.107	1.2	4.82*	-4.55	39.2*
COc1cc2nc(SCc3ccc(C(F)(F)F)cc3)n(Cc3cccs3)c(=N)c2cc1OC	1.9	nt	1.2	-1.07	0.288	0.0
CCNc1nc2c(c(=O)[nH]c(=O)n2C)n1CC(C)C	-1.0	1.84	1.1	-0.538	-0.631	4.1
O=C(CN1C(=O)CCC1=O)Nc1nc(-c2cccs2)cs1	0.9	nt	0.8	-0.95	0.129	8.1
Nc1nc(-c2ccccc2)cc(N2CCCCC2)n1	-6.3	-2.31	1.3	-0.345	-1.79	8.0
COCCCN(C(C)=O)c1nc(-c2ccc(OC)cc2)cs1	-6.6	0.539	1.5	0.271	nt	3.4
CCOC(=O)C1CCN(CC(O)COc2ccc(C(C)(C)C)cc2)CC1 (stereo not drawn)	28.6	-0.0236	1.5	0.0536	-1.11	58.8*
CN(C)c1ccc(/C=N/c2cc(-c3ccccc3)nn2-c2ccccc2)cc1	27.5	nt	1	-0.471	-0.0335	-4.5
N#Cc1c(-c2ccc(Cl)cc2Cl)nc2n(c1=O)CCS2	-5.2	3.04	1.5	-0.817	-0.936	32.1*
O=C(Nc1ccc(Cl)cc1)[C@@H]1[C@@H]2C(=O)N(c3ccc(Cl)cc3Cl)C(=O)[C@@H]2[C@H]2C=CC=NN21	2.2	nt	1.5	1.41	-4.69*	12.9
COc1ccc(OC)c(S(=O)(=O)NCc2csc(-c3ccccc3)n2)c1	6.3	-0.211	0.8	2.43*	1.13	10.2
FC(F)(F)c1ccc(N2CCOCC2)c(Nc2nc3ccccc3n3cnnc23)c1	6.8	nt	1.3	0.155	-0.293	51.8*
CCCC(=O)c1ccc(N2CCCCCC2)c(F)c1	-1.4	0.198	1.1	0.0172	nt	2.1
COC(=O)Cc1cc(=O)[nH]c(/N=C(\N)Nc2ccc(C)cc2C)n1	24.2	-5.21*	1.6	-0.583	0.473	17.4
Cc1cc(C)nc(SCCn2c(N(C)Cc3ccccc3)nc3c2c(=O)n(C)c(=O)n3C)n1	13.5	nt	1.2	0.673	-1.33	33.7*
O=C(/C=C/c1ccccc1)CC(O)(c1ccccc1)C(F)(F)C(F)F (stereo not drawn)	8.2	nt	0.5	1.01	-1.36	65.6*
NC(=O)C(c1ccc(Cl)cc1Cl)c1ncc(C(F)(F)F)cc1Cl (stereo not drawn)	19.3	nt	0.7	0.571	-1.1	9.0
Cc1nc(N2CCN(Cc3ccccc3)CC2)[nH]c(=O)c1C	nt	0.518	1.2	nt	2.64	nt
COC(=O)c1c(C)[nH]c(C(=O)CSc2ccc(Cl)cc2)c1C	-0.3	nt	1	0.424	-0.149	-8.9
CN(Cc1ccccc1)C1CC(=O)N(c2ccc(C(=O)O)cc2)C1=O (stereo not drawn)	-2.2	-0.739	0.8	-0.471	1.28	42.4*
COc1ccc(-c2cc(C(F)(F)F)nc(SCc3cccc(C(=O)O)c3)n2)cc1	-4.3	nt	1.1	0.61	-1.33	8.0
O=C(CC1C(=O)NC2CCCCC2N1C(=O)c1ccc(F)cc1)Nc1ccccc1 (stereo not drawn)	-2.3	nt	1.1	2.9*	-0.0221	-3.4
COc1ccc(NS(=O)(=O)c2cc(C)ccc2NC(=O)c2cc(C)oc2C)cc1	13.3	2.45	1.2	0.00525	-6.91*	0.3

Screening data deposited in PubChem by several laboratories.
